Experimental data reported in paper PMC7862700, “An all-to-all approach to the identification of sequence-specific readers for epigenetic DNA modifications on cytosine”.

Key:
Experiment in all cases: DAPPL (digital affinity profiling via proximity ligation, sequencing); 10 mM Tris-HCl pH 7.5, 50 mM NaCl, 1 mM DTT, 4% glycerol, room temperature, 30 min; GST-TFs on glutathione beads, 16-mer random dsDNA library, 0.1% formaldehyde crosslink after washing; high values mean tight binding
[1] = target: T1, FLI1 (Homo sapiens, UniProt Q01543 1-452); details: protein: recombinant; tags: N-terminal GST; dsDNA, one strand shown
T1 sequence: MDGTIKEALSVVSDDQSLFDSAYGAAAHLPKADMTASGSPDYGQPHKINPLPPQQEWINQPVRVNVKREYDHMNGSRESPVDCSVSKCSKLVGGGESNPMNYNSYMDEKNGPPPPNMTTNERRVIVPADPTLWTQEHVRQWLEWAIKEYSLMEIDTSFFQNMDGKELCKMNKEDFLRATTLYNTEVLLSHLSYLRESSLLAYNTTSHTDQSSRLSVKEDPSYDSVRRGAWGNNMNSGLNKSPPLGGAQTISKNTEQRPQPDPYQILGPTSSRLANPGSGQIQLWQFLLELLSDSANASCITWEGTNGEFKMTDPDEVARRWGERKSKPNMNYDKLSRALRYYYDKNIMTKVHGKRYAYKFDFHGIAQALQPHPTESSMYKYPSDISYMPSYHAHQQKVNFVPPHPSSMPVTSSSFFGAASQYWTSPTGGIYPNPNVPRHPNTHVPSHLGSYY
How it was run: (§1)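 In yeast, human transcription factors were expressed with a GST fusion, then pulled down on glutathione beads and given DNA barcodes. Pooled with a tag-only sample, they were exposed to 200 nmole of a 16-mer random double-stranded DNA library (Tris/NaCl/DTT/glycerol buffer, room temperature, 30 min), washed, crosslinked with 0.1% formaldehyde, proximity-ligated using BsaI/T4 ligase for 1 h at 37 °C, PCR-amplified and read on an Illumina NextSeq500. Each hexamer's frequency of reads for a factor, divided by the matching frequency for the tag-only sample, gives the binding signal.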

[2] = target: T2, ELK1 (Homo sapiens, UniProt P19419 1-428); details: protein: recombinant; tags: N-terminal GST; dsDNA, one strand shown
T2 sequence: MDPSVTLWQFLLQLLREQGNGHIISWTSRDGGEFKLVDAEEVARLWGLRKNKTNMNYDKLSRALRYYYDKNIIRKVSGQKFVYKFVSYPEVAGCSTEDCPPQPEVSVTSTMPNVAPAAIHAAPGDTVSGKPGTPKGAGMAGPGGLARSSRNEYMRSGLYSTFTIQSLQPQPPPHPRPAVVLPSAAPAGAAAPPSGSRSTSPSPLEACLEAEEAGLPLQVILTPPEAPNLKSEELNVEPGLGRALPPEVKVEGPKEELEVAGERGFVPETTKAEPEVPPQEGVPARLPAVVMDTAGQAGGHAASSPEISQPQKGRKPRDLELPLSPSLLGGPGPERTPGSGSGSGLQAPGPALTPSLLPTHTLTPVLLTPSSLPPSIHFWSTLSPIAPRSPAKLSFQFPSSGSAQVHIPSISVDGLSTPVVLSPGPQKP
How it was run: as §1

[3] = target: T3, GABPA (Homo sapiens, UniProt Q06546 1-454); details: protein: recombinant; tags: N-terminal GST; dsDNA, one strand shown
T3 sequence: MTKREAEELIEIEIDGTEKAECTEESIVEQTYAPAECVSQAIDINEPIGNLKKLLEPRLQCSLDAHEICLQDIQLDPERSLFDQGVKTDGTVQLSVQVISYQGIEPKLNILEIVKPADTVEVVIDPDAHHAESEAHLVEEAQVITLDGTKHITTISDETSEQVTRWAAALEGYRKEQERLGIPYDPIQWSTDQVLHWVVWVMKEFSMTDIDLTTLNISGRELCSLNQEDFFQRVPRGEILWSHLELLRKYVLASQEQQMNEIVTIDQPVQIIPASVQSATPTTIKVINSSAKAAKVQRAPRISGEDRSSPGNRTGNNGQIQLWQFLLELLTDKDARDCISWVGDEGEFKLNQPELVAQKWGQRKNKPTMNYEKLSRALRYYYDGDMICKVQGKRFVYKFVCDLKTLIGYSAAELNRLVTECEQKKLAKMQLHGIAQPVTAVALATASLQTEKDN
How it was run: as §1

[4] = target: ELF1 (Homo sapiens, UniProt P32519 1-619); details: protein: recombinant; tags: N-terminal GST; dsDNA, one strand shown
How it was run: as §1

[5] = target: T4, EHF (Homo sapiens, UniProt Q9NZC4 1-300); details: protein: recombinant; tags: N-terminal GST; dsDNA, one strand shown
T4 sequence: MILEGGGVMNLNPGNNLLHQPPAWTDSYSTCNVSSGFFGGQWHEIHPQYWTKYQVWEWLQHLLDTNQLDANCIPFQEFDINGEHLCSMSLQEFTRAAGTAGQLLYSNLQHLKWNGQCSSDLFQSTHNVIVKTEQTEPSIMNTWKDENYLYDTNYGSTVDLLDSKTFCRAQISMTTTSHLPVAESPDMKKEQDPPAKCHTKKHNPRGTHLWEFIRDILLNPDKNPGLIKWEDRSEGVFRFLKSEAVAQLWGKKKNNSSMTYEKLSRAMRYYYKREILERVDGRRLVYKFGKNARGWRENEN
How it was run: as §1

[6] = target: SPIB (Homo sapiens, UniProt Q01892 1-262); details: protein: recombinant; tags: N-terminal GST; dsDNA, one strand shown
How it was run: as §1

[7] = target: T5, ETV2 (Homo sapiens, UniProt O00321 1-342); details: protein: recombinant; tags: N-terminal GST; dsDNA, one strand shown
T5 sequence: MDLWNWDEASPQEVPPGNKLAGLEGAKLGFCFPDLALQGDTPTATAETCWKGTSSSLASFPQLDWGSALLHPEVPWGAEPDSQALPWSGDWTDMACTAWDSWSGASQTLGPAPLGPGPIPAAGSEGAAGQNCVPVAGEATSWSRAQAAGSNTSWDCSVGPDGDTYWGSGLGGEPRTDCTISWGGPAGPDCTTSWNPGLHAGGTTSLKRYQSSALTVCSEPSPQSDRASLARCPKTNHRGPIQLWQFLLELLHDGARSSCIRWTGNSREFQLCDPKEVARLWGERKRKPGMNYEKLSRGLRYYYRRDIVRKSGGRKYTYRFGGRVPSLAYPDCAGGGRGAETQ
How it was run: as §1

[8] = target: ETV1 (Homo sapiens, UniProt P50549 1-477); details: protein: recombinant; tags: N-terminal GST; dsDNA, one strand shown
How it was run: as §1

[9] = target: T6, ERF (Homo sapiens, UniProt P50548 1-548); details: protein: recombinant; tags: N-terminal GST; dsDNA, one strand shown
T6 sequence: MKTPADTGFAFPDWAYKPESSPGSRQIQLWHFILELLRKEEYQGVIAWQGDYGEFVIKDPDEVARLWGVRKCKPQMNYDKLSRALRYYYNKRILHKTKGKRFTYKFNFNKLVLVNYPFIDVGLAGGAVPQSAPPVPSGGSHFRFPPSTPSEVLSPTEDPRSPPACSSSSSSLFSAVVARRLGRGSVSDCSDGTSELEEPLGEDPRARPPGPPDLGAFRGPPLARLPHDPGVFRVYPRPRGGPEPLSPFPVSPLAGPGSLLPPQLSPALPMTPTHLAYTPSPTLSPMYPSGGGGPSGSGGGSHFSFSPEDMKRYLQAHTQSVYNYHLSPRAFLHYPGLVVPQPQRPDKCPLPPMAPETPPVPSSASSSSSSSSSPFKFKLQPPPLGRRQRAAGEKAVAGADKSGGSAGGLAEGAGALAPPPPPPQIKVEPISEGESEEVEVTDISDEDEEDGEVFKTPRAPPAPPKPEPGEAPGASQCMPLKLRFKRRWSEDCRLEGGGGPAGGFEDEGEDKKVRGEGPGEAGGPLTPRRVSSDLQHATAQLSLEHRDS
How it was run: as §1

[10] = target: T7, ETV3L (Homo sapiens, UniProt Q6ZN32 1-361); details: protein: recombinant; tags: N-terminal GST; dsDNA, one strand shown
T7 sequence: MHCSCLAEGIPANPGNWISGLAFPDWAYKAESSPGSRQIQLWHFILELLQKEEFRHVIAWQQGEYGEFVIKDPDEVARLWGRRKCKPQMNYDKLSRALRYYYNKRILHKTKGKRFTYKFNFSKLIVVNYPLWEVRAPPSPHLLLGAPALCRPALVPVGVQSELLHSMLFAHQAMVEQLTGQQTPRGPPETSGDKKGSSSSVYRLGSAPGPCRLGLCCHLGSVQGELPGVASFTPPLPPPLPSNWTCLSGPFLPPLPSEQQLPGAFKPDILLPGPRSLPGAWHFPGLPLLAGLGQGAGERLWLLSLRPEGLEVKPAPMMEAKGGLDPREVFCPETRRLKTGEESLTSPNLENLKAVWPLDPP
How it was run: as §1

[11] = target: T8, ETS2 (Homo sapiens, UniProt P15036 1-469); details: protein: recombinant; tags: N-terminal GST; dsDNA, one strand shown
T8 sequence: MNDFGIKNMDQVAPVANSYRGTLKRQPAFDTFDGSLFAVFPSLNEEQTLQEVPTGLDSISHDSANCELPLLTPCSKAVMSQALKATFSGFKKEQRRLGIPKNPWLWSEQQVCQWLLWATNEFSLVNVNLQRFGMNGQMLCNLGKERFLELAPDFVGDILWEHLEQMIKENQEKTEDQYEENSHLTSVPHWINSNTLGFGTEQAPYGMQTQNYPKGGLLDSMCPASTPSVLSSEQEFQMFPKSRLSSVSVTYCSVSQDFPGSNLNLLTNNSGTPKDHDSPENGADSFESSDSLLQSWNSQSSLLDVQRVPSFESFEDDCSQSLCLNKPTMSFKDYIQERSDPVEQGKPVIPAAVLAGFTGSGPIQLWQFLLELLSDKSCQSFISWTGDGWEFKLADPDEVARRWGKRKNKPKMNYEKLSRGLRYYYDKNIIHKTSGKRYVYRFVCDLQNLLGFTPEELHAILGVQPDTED
How it was run: as §1

[12] = target: ETV6 (Homo sapiens, UniProt P41212 1-452); details: protein: recombinant; tags: N-terminal GST; dsDNA, one strand shown
How it was run: as §1

[13] = target: HSF1 (Homo sapiens, UniProt Q00613 1-529); details: protein: recombinant; tags: N-terminal GST; chain copies: 3; dsDNA, one strand shown
How it was run: as §1

ELF1, sequence (P32519 whole entry): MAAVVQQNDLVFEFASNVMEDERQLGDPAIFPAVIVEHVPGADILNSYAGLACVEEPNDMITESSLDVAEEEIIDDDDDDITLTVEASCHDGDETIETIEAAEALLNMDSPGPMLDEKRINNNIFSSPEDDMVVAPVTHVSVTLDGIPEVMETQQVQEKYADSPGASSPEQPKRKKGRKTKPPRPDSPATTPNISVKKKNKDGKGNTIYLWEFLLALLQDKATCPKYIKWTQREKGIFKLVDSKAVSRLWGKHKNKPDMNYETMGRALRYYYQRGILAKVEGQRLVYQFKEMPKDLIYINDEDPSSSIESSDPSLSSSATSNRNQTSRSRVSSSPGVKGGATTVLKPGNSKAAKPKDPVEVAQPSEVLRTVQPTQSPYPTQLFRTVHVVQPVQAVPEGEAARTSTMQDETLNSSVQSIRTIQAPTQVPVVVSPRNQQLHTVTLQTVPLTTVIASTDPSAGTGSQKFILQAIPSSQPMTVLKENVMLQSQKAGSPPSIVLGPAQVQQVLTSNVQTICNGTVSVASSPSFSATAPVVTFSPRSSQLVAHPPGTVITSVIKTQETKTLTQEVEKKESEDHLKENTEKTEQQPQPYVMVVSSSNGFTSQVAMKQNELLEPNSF
SPIB, sequence (Q01892 whole entry): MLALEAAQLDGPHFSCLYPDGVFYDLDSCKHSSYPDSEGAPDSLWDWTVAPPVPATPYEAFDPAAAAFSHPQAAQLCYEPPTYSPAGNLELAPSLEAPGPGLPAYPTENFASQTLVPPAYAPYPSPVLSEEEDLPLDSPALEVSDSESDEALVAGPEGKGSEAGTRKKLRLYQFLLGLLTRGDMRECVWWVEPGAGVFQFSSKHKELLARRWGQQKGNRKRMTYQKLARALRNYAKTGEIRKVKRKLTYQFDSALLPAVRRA
ETV1, sequence (P50549 whole entry): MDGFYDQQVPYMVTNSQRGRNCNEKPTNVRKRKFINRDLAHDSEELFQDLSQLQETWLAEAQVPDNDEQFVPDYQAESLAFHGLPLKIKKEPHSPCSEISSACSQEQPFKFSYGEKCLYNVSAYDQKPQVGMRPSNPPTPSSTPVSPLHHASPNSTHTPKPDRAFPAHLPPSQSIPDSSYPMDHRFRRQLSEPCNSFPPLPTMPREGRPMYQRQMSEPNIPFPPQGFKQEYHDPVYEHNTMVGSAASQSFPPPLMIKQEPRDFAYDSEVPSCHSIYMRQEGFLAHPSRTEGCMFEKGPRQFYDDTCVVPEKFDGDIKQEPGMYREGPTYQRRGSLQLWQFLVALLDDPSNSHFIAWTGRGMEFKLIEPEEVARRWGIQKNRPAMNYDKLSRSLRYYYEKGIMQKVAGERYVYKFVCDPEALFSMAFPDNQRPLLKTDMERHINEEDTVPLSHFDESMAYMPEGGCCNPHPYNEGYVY
ETV6, sequence (P41212 whole entry): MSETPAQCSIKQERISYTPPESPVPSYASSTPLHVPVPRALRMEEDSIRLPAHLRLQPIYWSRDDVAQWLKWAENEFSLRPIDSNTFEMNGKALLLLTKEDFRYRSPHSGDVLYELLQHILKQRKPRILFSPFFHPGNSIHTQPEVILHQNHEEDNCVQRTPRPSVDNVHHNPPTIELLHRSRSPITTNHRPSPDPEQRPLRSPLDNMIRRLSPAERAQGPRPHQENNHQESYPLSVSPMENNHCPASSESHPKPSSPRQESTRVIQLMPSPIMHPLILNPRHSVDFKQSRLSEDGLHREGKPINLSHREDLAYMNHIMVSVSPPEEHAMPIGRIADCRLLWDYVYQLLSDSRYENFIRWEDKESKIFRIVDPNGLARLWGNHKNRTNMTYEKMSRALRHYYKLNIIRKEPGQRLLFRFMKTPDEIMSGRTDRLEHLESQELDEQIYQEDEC
HSF1, sequence (Q00613 whole entry): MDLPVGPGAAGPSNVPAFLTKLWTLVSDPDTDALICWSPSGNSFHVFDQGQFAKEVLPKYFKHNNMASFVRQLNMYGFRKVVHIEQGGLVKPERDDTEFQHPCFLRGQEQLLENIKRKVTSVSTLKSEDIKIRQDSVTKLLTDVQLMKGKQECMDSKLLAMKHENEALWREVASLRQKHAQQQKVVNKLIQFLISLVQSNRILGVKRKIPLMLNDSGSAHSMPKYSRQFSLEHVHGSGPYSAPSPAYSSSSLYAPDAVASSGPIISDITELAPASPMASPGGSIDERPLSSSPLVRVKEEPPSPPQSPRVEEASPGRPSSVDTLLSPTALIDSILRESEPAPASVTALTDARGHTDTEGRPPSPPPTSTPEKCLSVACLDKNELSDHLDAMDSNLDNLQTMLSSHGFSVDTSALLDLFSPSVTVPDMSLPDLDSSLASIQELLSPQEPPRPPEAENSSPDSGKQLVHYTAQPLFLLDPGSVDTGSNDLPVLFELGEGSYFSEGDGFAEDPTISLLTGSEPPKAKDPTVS

Question: For GCATCT, which binding signal [1] is on record?
Answer: Its binding signal is 1.03 fold enrichment (6-mer frequency, TF over GST control).

Question: What about the binding signal [2] of the same sequence?
Answer: Its binding signal is 1.02 fold enrichment (6-mer frequency, TF over GST control).

Question: What about the binding signal [3] of the same sequence?
Answer: The binding signal was 1.03 fold enrichment (6-mer frequency, TF over GST control).

Question: What about the binding signal [4] of the same sequence?
Answer: Its binding signal is 1.02 fold enrichment (6-mer frequency, TF over GST control).

Question: What about the binding signal [5] of the same sequence?
Answer: Its binding signal is 1.06 fold enrichment (6-mer frequency, TF over GST control).

Question: What about the binding signal [6] of the same sequence?
Answer: Its binding signal is 1.02 fold enrichment (6-mer frequency, TF over GST control).

Question: What about the binding signal [7] of the same sequence?
Answer: The binding signal was 1 fold enrichment (6-mer frequency, TF over GST control).

Question: What about the binding signal [8] of the same sequence?
Answer: Its binding signal is 1.09 fold enrichment (6-mer frequency, TF over GST control).

Question: And the binding signal [9]?
Answer: The binding signal was 1.04 fold enrichment (6-mer frequency, TF over GST control).

Question: And the binding signal [10]?
Answer: Its binding signal is 1.05 fold enrichment (6-mer frequency, TF over GST control).

Question: And the binding signal [11]?
Answer: The binding signal was 1.04 fold enrichment (6-mer frequency, TF over GST control).

Question: And the binding signal [12]?
Answer: Its binding signal is 1.01 fold enrichment (6-mer frequency, TF over GST control).

Question: With TCCAGT as the sequence, how does the binding signal [13] read?
Answer: Its binding signal is 1.01 fold enrichment (6-mer frequency, TF over GST control).
